The list is not random: actives were taken first. Their share in the collection is about 1.9%.
Pin1 inhibitor = inhibitors of human Pin1. Pin1 FP peptide displacement, HiFluor488, 10 min. Potency, µM (series often up to 115 µM), usual class: inhibitors. 0.009% of 390,000 active. AID 504891; active means well fitted inhibition curve with a large enough effect in the polarisation, with a control signal flat, not every such curve was filed as active; inconclusive means small, poorly fitted or top-dose-only effect, or effect the other way, or a change in a side signal; inactive means no such curve, though single readings can be large or run the other way; the % refers to the polarisation
Target sequence (Q13526 whole entry, looked up): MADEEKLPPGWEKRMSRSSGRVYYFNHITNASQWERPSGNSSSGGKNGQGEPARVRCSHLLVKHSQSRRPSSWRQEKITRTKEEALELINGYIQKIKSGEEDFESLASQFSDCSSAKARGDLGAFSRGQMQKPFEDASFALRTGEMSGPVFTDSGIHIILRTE
PKM2 activator = PKM2 (human) enzyme activation; P14618; purified PKM2, Kinase-Glo ATP luminescence, activation; response scale: 0% is enzyme alone, no compound; Potency, µM (highest dose often 57.5 µM), actives largely listed as activators; 0.34% of 260,000 active; AID 1631; further: nearly all actives have a fitted effect of over 55% in size
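Kinase-Glo luminescence reports ATP generated from ADP (0.1 mM) and PEP (0.5 mM) by purified hPK-M2 after 1 h at room temperature, pH 7.2 imidazole buffer; intermediate enzyme activity allows detecting inhibitors and activators.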
Integrin act MD = activates integrin-mediated alleviation for muscular dystrophy. alpha7betagal myoblasts, beta-gal FDG fluorescence, 48 h. Potency, µM (doses to about 38.3 µM), most hits filed as activators. 0.064% of 350,000 active; further: nearly all actives have a fitted effect of over 60% in size
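alpha7betagal+/- myoblasts (passage 13, 250/well) treated 48 h at 37C with compounds at 1:260 dilution of DMSO stock. Lysed, then beta-galactosidase activity read as FDG fluorescence (ex 480/em 540) after 30 min, with pre-read for autofluorescence.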
ClpP mod = qHTS Assay for Activators of ClpP; purified B. subtilis ClpP, FRET peptide cleavage, 20 min; ATP-dependent Clp protease proteolytic subunit (Bacillus subtilis (strain 168)), P80244; Potency, µM (highest dose often 57.5 µM); 1.9% of 340,000 active; AID 651965, 2013; active means well fitted falling curve with a large enough effect; inconclusive means small, poorly fitted or top-dose-only effect; inactive means no such curve, though single readings can be large or run the other way; further: the source files actives as falling curves though it sought activators and does not explain the sign; nearly all actives have a fitted effect of over 65% in size
Target sequence (P80244 whole entry, looked up): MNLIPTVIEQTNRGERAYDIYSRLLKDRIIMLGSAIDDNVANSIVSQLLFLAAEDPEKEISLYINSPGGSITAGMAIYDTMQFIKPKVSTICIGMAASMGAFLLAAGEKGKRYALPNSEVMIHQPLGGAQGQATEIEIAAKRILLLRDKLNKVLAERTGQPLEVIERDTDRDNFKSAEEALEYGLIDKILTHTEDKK
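Buffer: 100 mM Tris/HCl pH8, 100 mM KCl, 0.05% low protease BSA, 2.5% glycerol, 0.01% Tween-20. ClpP 10 microg/mL final; 20 min RT; delta FRET normalized to ADEP and DMSO controls.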
IL-2 act = activates IL-2 in a cell-based reporter assay; IL-2 activation reporter assay, cell-based qHTS; stimulated with anti-CD3/CD4/CD28 beads; in transgenic mouse T cells; activation, % (series mostly up to about 46 µM); 0.065% of 360,000 active; AID 652025; in the data active means activation above about 50%; inconclusive means mostly about 30% to 49%
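First, unstimulated transgenic mouse T cells were exposed to compound for 60 min. Next, anti-CD3/anti-CD4-coated beads with anti-CD28 were added. Finally, after 18 h at 37 degrees C, EGFP and DsRed were imaged.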
USP2a block = inhibitors of human ubiquitin-specific protease USP2a; O75604; USP2 core, Ub-CHOP2 coupled fluorogenic reporter, 485/531; Potency, µM (titrated, usually from 38.3 µM), usual class: inhibitors; 0.01% of 330,000 active
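Cell-free coupled assay: 10nM USP2 core preincubated 30min RT with compound in Tris-HCl pH 8.0/CaCl2/CHAPS buffer, then 25nM Ub-CHOP2 and 25nM reporter substrate; fluorescence (Ex 485/Em 531) read after 60min RT, normalized to NEM inhibition, concentration-response curves fitted.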
Each line names hits and unclear results; the compound was inactive in the other large screens. Unless noted, the call rests on the fitted dose curve; in most records, active means well fitted curve in the direction sought with a large enough effect; inconclusive means small, poorly fitted or top-dose-only effect, or another doubt; inactive means no such curve, though single readings can be large; an effect the other way counts as inactive or inconclusive.

O=C(CN1CCCC1)N1CCCc2c1c(=O)oc1ccc(OCc3ccccc3)cc21	ClpP mod 32µM
CCCCCNC(=O)C(C#N)c1nc2ccccc2nc1N1CCCC1 (stereo not given)	Pin1 inhibitor inconclusive, IL-2 act 150, USP2a block inconclusive
S=C(NCCCc1cnc[nH]1)NCCCN(CCc1ccccc1)c1ccc(Br)cn1	none (no result: PKM2 activator, Integrin act MD, IL-2 act, USP2a block)
Cc1ccc(N2CCN(C(=O)c3cnc(N4CCCCC4)c4ccccc34)CC2)c(C)c1	ClpP mod 35.5µM (no result: PKM2 activator, Integrin act MD, IL-2 act, USP2a block)
O=C(c1cccs1)N1CCN(c2ccc(Cl)cc2)CC1	none (no result: ClpP mod)
O=C(COc1cccc2ccccc12)NNC(=O)c1cccs1	ClpP mod 18µM
Cc1ccc(Cl)cc1N(C)C(=O)c1cnc(N2CCOCC2)c2ccccc12	none (no result: PKM2 activator, Integrin act MD, IL-2 act, USP2a block)
CCCCCCCC(=O)Nc1ccc(C(=O)N/N=C/c2cccc([N+](=O)[O-])c2)cc1	ClpP mod 28µM
O=C(OCC#CCSc1nnc(-c2cccc3ccccc23)o1)c1ccccc1	none (no result: PKM2 activator, Integrin act MD, ClpP mod, IL-2 act, USP2a block)
COc1ccc(-c2ccc3ncnc(NCCc4cnc[nH]4)c3c2)cc1OC	none (no result: PKM2 activator, Integrin act MD, ClpP mod, IL-2 act, USP2a block)
CN(C)CCNc1cc(N2CCN(C)CC2)ncn1	none (no result: Pin1 inhibitor, PKM2 activator, Integrin act MD, IL-2 act, USP2a block)
COc1ccc(OCC(=O)OC2CCN(C)CC2)cc1	ClpP mod 15.8µM
COCc1cc(=O)n2[nH]c(-c3ccc(C)cc3)cc2n1	ClpP mod 20µM
Cc1cccc(C(=O)Nc2cccc(OCc3cc(=O)n4cc(C)sc4n3)c2)c1	none (no result: PKM2 activator, Integrin act MD, IL-2 act, USP2a block)
Cn1cnnc1Sc1cc(N2CCN(S(=O)(=O)c3ccc4ccccc4c3)CC2)ccc1[N+](=O)[O-]	PKM2 activator 0.35µM
C=C1CCN(C(C)C(=O)OCc2cccc(C)c2)S(=O)(=O)c2ccccc21 (stereo not given)	none (no result: PKM2 activator, Integrin act MD, ClpP mod, IL-2 act, USP2a block)
CCOc1ccccc1-c1nc(-c2cc3ccc(C)cc3[nH]c2=O)no1	ClpP mod inconclusive
COc1cccc(CNS(=O)(=O)c2cn(C)cn2)c1	ClpP mod 14µM
COc1ccccc1/C=C/c1nc(C#N)c(NC2CCCCC2)o1	ClpP mod 2.8µM (no result: PKM2 activator, Integrin act MD, IL-2 act, USP2a block)
COC(CNC(=O)c1cnn2c(C)c(Cc3ccccc3)c(C)nc12)OC	none
C=CC[n+]1cccc2cccc(O)c21	none (no result: Pin1 inhibitor, PKM2 activator, Integrin act MD, IL-2 act, USP2a block)
COc1cccc(-c2nc(SCc3cccc(Br)c3)n3[nH]c(=O)cc3n2)c1	Pin1 inhibitor inconclusive (no result: PKM2 activator, Integrin act MD, IL-2 act, USP2a block)
Cc1cc2n(n1)C(c1ccc(O)cc1)Nc1ccccc1-2 (stereo not given)	ClpP mod 28µM
CC(C)CN(C(=O)COc1ccc2ccc(=O)oc2c1)C1CCS(=O)(=O)C1 (stereo not given)	none (no result: PKM2 activator)
NC(=O)C1CCN(c2ncc(-c3cccc(N4CCCCC4)c3)s2)CC1	none (no result: PKM2 activator, Integrin act MD, ClpP mod, IL-2 act, USP2a block)
CCOC(=O)Cc1cc(=O)n2[nH]c(-c3ccc(C)cc3)cc2n1	ClpP mod inconclusive
Cc1cc2c(c(=O)n1C)C(Cc1ccccc1)C(C#N)=C(N)O2 (stereo not given)	ClpP mod 28µM
COc1ccc(N2C(=O)CCC(C(=O)N3CCCCC3)C2c2ccc(F)cc2)cc1 (stereo not given)	ClpP mod 13µM
CC1CCN(S(=O)(=O)c2ccc(S(=O)(=O)N3CCCC3)cc2)CC1	Integrin act MD 8.9µM
O=C(Nc1ccccc1Sc1ccccc1)c1cnn2c1NC(=C1CC1)C=C2C(F)(F)F	none (no result: PKM2 activator, Integrin act MD, IL-2 act, USP2a block)
Cn1cnnc1Sc1cc(N2CCN(S(=O)(=O)c3ccc(Cl)c(Cl)c3)CC2)ccc1[N+](=O)[O-]	PKM2 activator 2.8µM
COc1ccc2cc(C(=O)NCc3ccco3)c(=Nc3ccc(C(=O)O)cc3)oc2c1	ClpP mod 20µM
COc1ccc2cc(C#N)c(NC(C)C)nc2c1	ClpP mod 22µM
